High-throughput results from PubChem.
In the library only some 2.3% were active in any assay of this set; here they are far more common.
CHO-K1 Ca PAM – counter-screen for M1 PAMs: effect in parental CHO-K1 cells | ATP EC20, Fluo-8 calcium fluorescence; 0% at ATP EC20, 100% at ATP max | activation, % at 3 µM | 360,000 compounds, 0.02% hits | AID 602247;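 active means activation above the run cutoff, the mean activation of all test compounds plus 3 SD, cut at about 40% in these data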;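 further: peak over basal fluorescence ratio in a 140 s read after ATP addition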
CHO-K1 Ca antag – nonselective inhibitor or artifact in parental CHO-K1 cells | inhibition, % at 3 µM | ATP-induced calcium, Fluo-8 fluorescence | 360,000 compounds, 0.6% hits;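 active means inhibition above a per-plate cutoff, the plate's mean sample inhibition plus 3 SD, cut at about 24% in these data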;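 further: 0% = DMSO plus EC80 ATP and 100% = DMSO alone without ATP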
M1 PAM – human CHRM1 positive allosteric modulation | 360,000 compounds, 0.088% hits | CHO-K1 hM1, Fluo-8 calcium fluorescence, ACh EC20; 0% = ACh EC20, 100% = maximal ACh | activation, % at 3 µM | AID 588819; in the data active means activation above about 19%, passing the limit was not always enough
Target sequence (P11229 whole entry, looked up): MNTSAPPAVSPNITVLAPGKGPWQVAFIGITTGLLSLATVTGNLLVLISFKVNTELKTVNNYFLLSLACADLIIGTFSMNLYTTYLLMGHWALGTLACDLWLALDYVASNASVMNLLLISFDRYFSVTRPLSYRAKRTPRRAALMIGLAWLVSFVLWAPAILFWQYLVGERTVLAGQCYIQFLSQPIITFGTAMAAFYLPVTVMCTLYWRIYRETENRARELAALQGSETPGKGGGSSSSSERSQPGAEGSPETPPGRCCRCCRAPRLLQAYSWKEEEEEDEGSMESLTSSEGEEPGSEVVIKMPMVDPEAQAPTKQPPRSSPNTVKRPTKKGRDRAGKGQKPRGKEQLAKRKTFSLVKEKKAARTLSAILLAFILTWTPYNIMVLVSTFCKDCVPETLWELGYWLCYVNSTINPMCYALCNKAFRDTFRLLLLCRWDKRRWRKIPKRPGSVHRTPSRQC
CHO-K1 Ca ag – nonselective activator or artifact in parental CHO-K1 cells; activation, % at 3 µM; 360,000 compounds, 0.48% hits; Fluo-8 calcium fluorescence; scaled to maximal ATP response, vehicle zero; in the data active means activation above about 15%;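 further: untransfected CHO-K1 host cells lacking M1 receptor as counterscreen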
CHRM1 antagonist – antagonists of human M1 muscarinic receptor | P11229 | CHO-K1 hM1, Fluo-8 calcium fluorescence, ACh EC80 antagonist | inhibition, % at 3 µM | 360,000 compounds, 1.3% hits | AID 588852;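 active means percent inhibition above its own plate's cutoff, namely the mean of that plate's compound wells plus 3 SD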;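 further: peak over basal fluorescence ratio during 140 s after agonist addition; 0% = ACh EC80 plus DMSO and 100% = DMSO alone without agonist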
CHRM1 agonist – agonists of human M1 muscarinic receptor | P11229 | CHO-K1 hM1, Fluo-8 calcium fluorescence, agonist mode; 0% DMSO, 100% acetylcholine EC100 | activation, % at 3 µM | 360,000 compounds, 0.33% hits;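 active means activation above the run's mean compound activation plus 3 SD, cut at about 16% in these data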;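 further: peak over basal fluorescence ratio within a 140 s kinetic read after compound addition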
Numbers without * were called inactive.

For CN1CCN(C(=O)/C(=C/c2ccccc2)c2ccccc2)CC1 the results were CHO-K1 Ca PAM 25, CHO-K1 Ca antag -5, M1 PAM -21, CHO-K1 Ca ag 9, CHRM1 antagonist 98* and CHRM1 agonist -7.
Screening CCCN1CCC(=O)N(CCOc2ccccc2)CC1 returned CHO-K1 Ca PAM -18, CHO-K1 Ca antag 24*, M1 PAM 4, CHO-K1 Ca ag 3, CHRM1 antagonist 1 and CHRM1 agonist -5.
`COc1cc(OC)c(NC(=O)/C=C/C(=O)O)cc1Cl` gave CHO-K1 Ca PAM 27, CHO-K1 Ca antag -13, M1 PAM 13, CHO-K1 Ca ag 1, CHRM1 antagonist -19 and CHRM1 agonist -4.
`CCOc1ccc(S(=O)(=O)N2CCCC(C(=O)N3CCOCC3)C2)cc1C` (stereo not given) gave CHO-K1 Ca PAM 12, CHO-K1 Ca antag -9, M1 PAM -4, CHO-K1 Ca ag 3, CHRM1 antagonist 0 and CHRM1 agonist -3.
For CCOc1ccccc1CNC(=O)CN1C(=O)CSc2ccc(S(=O)(=O)N3CCOCC3)cc21 the results were CHO-K1 Ca PAM 18, CHO-K1 Ca antag -15, M1 PAM -10, CHO-K1 Ca ag 2, CHRM1 antagonist -2 and CHRM1 agonist -13.
Cc1cc(C)nc(/N=C(\N)Nc2ccc(C(C)C)cc2)n1 was read as CHO-K1 Ca PAM -4, CHO-K1 Ca antag 4, M1 PAM -14, CHO-K1 Ca ag 16*, CHRM1 antagonist 14 and CHRM1 agonist 3.
COc1ccc(S(=O)(=O)NCCSCc2ccco2)cc1 was read as CHO-K1 Ca PAM -7, CHO-K1 Ca antag 28*, M1 PAM 4, CHO-K1 Ca ag 0, CHRM1 antagonist 4 and CHRM1 agonist -3.
Cc1cccc(/C=N/NC(=O)c2cc(C)nc3ccccc23)n1 was read as CHO-K1 Ca PAM -2, CHO-K1 Ca antag -6, M1 PAM 1, CHO-K1 Ca ag 3, CHRM1 antagonist 0 and CHRM1 agonist -3.
Screening CC1CCN(CCNC(=O)C2CCCN(S(=O)(=O)c3cccc4nsnc34)C2)CC1 (stereo not given) returned CHO-K1 Ca PAM -28, CHO-K1 Ca antag 34*, M1 PAM 7, CHO-K1 Ca ag -1, CHRM1 antagonist -9 and CHRM1 agonist -6.
For Nc1ccc(CN2CCOCC2)cc1 the results were CHO-K1 Ca PAM 21, CHO-K1 Ca antag -22, M1 PAM 14, CHO-K1 Ca ag 2, CHRM1 antagonist -16 and CHRM1 agonist 0.
`OC(CC#CCN1CCOCC1)(c1ccccc1)c1ccccc1` gave CHO-K1 Ca PAM 5, CHO-K1 Ca antag -2, M1 PAM 5, CHO-K1 Ca ag 0, CHRM1 antagonist -10 and CHRM1 agonist -9.
CCN1C/C(=C/c2ccc(OC)c(O)c2)C(=O)/C(=C/c2ccc(OC)c(O)c2)C1 was read as CHO-K1 Ca PAM -6, CHO-K1 Ca antag -8, M1 PAM -1, CHO-K1 Ca ag 0, CHRM1 antagonist 14 and CHRM1 agonist 0.
`Cc1cc(C)n(S(=O)(=O)c2ccc(C(C)(C)C)cc2)n1` gave CHO-K1 Ca PAM -10, CHO-K1 Ca antag 12, M1 PAM -21, CHO-K1 Ca ag 1, CHRM1 antagonist 55* and CHRM1 agonist -9.
`N#CCSc1nc2ccc(N3CCCCC3)cc2c(=O)n1Cc1ccccc1` gave CHO-K1 Ca PAM -4, CHO-K1 Ca antag 7, M1 PAM -23, CHO-K1 Ca ag 0, CHRM1 antagonist 22* and CHRM1 agonist -7.
O=C(c1cc(C2CC2)nn1-c1ccccc1)N1CCN(c2ccccn2)CC1 was read as CHO-K1 Ca PAM 8, CHO-K1 Ca antag 7, M1 PAM -21, CHO-K1 Ca ag 1, CHRM1 antagonist 30* and CHRM1 agonist -8.
CCCCNC(=O)Nc1ncn[nH]1 was read as CHO-K1 Ca PAM -14, CHO-K1 Ca antag -13, M1 PAM 2, CHO-K1 Ca ag 0, CHRM1 antagonist -8 and CHRM1 agonist -5.
Screening CCC(C#CCN1CCOCC1)(CC)OCCC#N returned CHO-K1 Ca PAM 16, CHO-K1 Ca antag -18, M1 PAM 8, CHO-K1 Ca ag 0, CHRM1 antagonist -9 and CHRM1 agonist -3.
For CC(NCCCOc1cccc2ccccc12)c1ccccc1 (stereo not given) the results were CHO-K1 Ca PAM 11, CHO-K1 Ca antag 5, M1 PAM 9, CHO-K1 Ca ag 28*, CHRM1 antagonist -6 and CHRM1 agonist 3.
`Cn1c(-c2ccc3c(c2)OCO3)cnc1NCc1ccccc1Cl` gave CHO-K1 Ca PAM 8, CHO-K1 Ca antag -8, M1 PAM -23, CHO-K1 Ca ag 3, CHRM1 antagonist 94* and CHRM1 agonist -5.
CCOC(=O)c1ccc(NC(=S)N2CCSC2c2ccc(Cl)cc2)cc1 (stereo not given) was read as CHO-K1 Ca PAM 6, CHO-K1 Ca antag 13, M1 PAM 2, CHO-K1 Ca ag 8, CHRM1 antagonist 45* and CHRM1 agonist 34*.
CN1CCCCCC1C(=O)N1CCC(N2CCC(C(=O)N3CCOCC3)CC2)CC1 (stereo not given) was read as CHO-K1 Ca PAM 1, CHO-K1 Ca antag 1, M1 PAM 13, CHO-K1 Ca ag 7, CHRM1 antagonist -19 and CHRM1 agonist -2.
For O=C(CN1C(=O)C(=O)N(Cc2ccccc2)C1=O)Nc1ccc(F)c(Cl)c1 the results were CHO-K1 Ca PAM 13, CHO-K1 Ca antag -6, M1 PAM 8, CHO-K1 Ca ag 1, CHRM1 antagonist -10 and CHRM1 agonist -4.
Screening O=C(CCC(F)(F)F)N1CCC(CO)(CCc2ccccc2)CC1 returned CHO-K1 Ca PAM -16, CHO-K1 Ca antag 6, M1 PAM -5, CHO-K1 Ca ag 0, CHRM1 antagonist -10 and CHRM1 agonist -1.
For O=C(Nc1ccccc1F)C1CCCN1S(=O)(=O)c1cccc2nsnc12 (stereo not given) the results were CHO-K1 Ca PAM -13, CHO-K1 Ca antag 58*, M1 PAM 5, CHO-K1 Ca ag 0, CHRM1 antagonist -9 and CHRM1 agonist 0.
Screening CCCCC(=O)OCC(=O)Nc1ccc(C)c(F)c1 returned CHO-K1 Ca PAM -9, CHO-K1 Ca antag 10, M1 PAM 9, CHO-K1 Ca ag 0, CHRM1 antagonist -1 and CHRM1 agonist -4.
O=C(C(Br)=Cc1ccccc1)c1ccccc1 was read as CHO-K1 Ca PAM -5, CHO-K1 Ca antag 2, M1 PAM 12, CHO-K1 Ca ag 0, CHRM1 antagonist -4 and CHRM1 agonist 3.
